From PubChem BioAssay (NCATS) come the findings set out here.

The target of assay [1] is Calcium and integrin-binding protein 1 (Homo sapiens) (UniProt Q99828). Briefly: Primary qHTS for Identification of Calcium Integrin Binding Protein 1 (CIB1) Competitor (AID 1508620).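 Also: GST tagged CIB1 binding a fluorescein labelled alphaIIb integrin peptide tracer; top concentration of the series differs between compounds.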 Put shortly:
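Fluorescence polarization competition: CIB1-GST (1 uM final) preincubated with compound 15 min at room temperature, then FITC-labeled alphaIIb peptide (100 nM final) added for another 15 min. Polarization read at Ex 480/Em 540.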

Assay [2] is described as follows: Primary qHTS for small molecule stabilizers of the endoplasmic reticulum resident proteome: Secreted ER Calcium Modulated Protein (SERCaMP) assay (AID 1508630). The procedure, abridged:
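GLuc-SERCaMP-expressing SH-SY5Y cells, pretreated 16 h with compound, are challenged with thapsigargin to empty ER calcium stores; after 4 h, coelenterazine is added directly to the medium and luminescence is imaged.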

A short description of assay [3]: Primary qHTS for inhibitors of nuclear receptor binding SET domain protein 2 (NSD2) in an isogenic RCH-ACV NSD2 p.E1099K mutant (9B) (AID 1645876). Also: potency is read from the fitted curve at half-maximal effect; nearly all actives have a fitted effect of over 70% in size.
Assay [4] is described as follows: Primary qHTS for inhibitors of nuclear receptor binding SET domain protein 2 (NSD2) in an RCH-ACV wild type WT cells (2C) (AID 1645877). Also: potency is read from the fitted curve at half-maximal effect; nearly all actives have a fitted effect of over 70% in size.

“And” between values parts separate entries of the source, which are not always exact repeats. Equal entries are not always repeated. Records with an inconclusive call do not appear. A call without a number means that no potency is given here. The source made the active and inactive calls. Calls follow the shape of the dose curve; as a rule, active = well fitted curve in the direction sought with a large enough effect; inconclusive = small, poorly fitted or top-dose-only effect, or another doubt; inactive = no such curve, though single readings can be large; an effect the other way counts as inactive or inconclusive. Non-standard residues stand in square brackets, D forms with d. Residues, ends and D or L forms follow the SMILES beside them. *: point of attachment. Nva = CCC[C@H](N)C(=O)O; Cbz = O=C(OCc1ccccc1)*

Sequence of Calcium and integrin-binding protein 1 (Homo sapiens) (Q99828 whole entry, looked up): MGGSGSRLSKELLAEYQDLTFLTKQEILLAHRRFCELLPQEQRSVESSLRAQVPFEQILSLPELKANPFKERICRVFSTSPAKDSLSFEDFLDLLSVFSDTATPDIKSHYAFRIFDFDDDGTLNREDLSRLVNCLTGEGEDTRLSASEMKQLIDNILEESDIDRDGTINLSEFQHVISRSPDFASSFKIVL

On to `NC(=NCCCCCCN=C(N)N=C(N)Nc1ccc(Cl)cc1)N=C(N)Nc1ccc(Cl)cc1`, for which the Potency result in assay [1] was “inactive”. In assay [2], the result was inactive. For the same compound, the Potency in assay [3] is 4170 nM (active); in assay [4], 5250 nM (active).

For `CC(=O)O[C@]1(C(C)=O)CC[C@H]2[C@@H]3C=C(C)C4=CC(=O)CC[C@]4(C)[C@@H]3CC[C@@]21C`, the result in assay [2] was inactive.

Regarding `O=C(CCCCCCC(=O)Nc1cccnc1)NO`, in assay [1], the Potency entry is “inactive”. Further, the result in assay [2] was inactive. Also, the Potency is 4170 nM (active) in assay [3] and 3320 nM (active) in assay [4].

As to `N#Cc1c(NC(=O)c2cccc3ccccc23)sc2c1CCCC2`, in assay [1], the Potency result is “inactive”. Besides, in assay [2], the outcome was inactive. For the same compound, the Potency in assay [3] and in assay [4] was 263 nM (active) in each case.

Consider `COc1cc([C@@H]2c3cc4c(cc3[C@H](O)[C@H]3COC(=O)[C@@H]23)OCO4)cc(OC)c1OC`, for which, in assay [1], the Potency entry was “inactive”. Further, the result in assay [2] was inactive. Further, the Potency is 662 nM (active) in assay [3] and 417 nM (active) in assay [4].

In the case of `O=C(NC1CC1)c1cccc(-c2ccc3c(NC(=O)C4CC4)n[nH]c3c2)c1`, in assay [1], the Potency entry is “inactive”. Further, the result in assay [2] was inactive. In addition, the Potency in assay [3] was 8330 nM (active); in assay [4], 5250 nM (active).

As for `CC(C)(C)c1nc2c3cc[nH]c(=O)c3c3cc(F)ccc3c2[nH]1`, in assay [1], the Potency entry was “inactive”. Moreover, the result in assay [2] was inactive. Further, the Potency was 662 nM (active) in assay [3] and 468 nM (active) in assay [4].

Take `CCC[C@@H](C=O)NC(=O)[C@H](CC(C)C)NC(=O)[C@H](CC(C)C)NC(=O)OCc1ccccc1` (Cbz-Leu-Leu-[Nva]-aldehyde): the Potency result in assay [1] is “inactive”. Besides, the outcome in assay [2] was inactive. Further, the Potency was 2090 nM (active) in assay [3] and 1050 nM (active) in assay [4].

As to `COc1cc(C)c(Sc2cnc(NC(=O)c3ccc(CNC(C)C(C)(C)C)cc3)s2)cc1C(=O)N1CCN(C(C)=O)CC1` (stereo not drawn), the Potency result in assay [1] is “inactive”. Further, the outcome in assay [2] was inactive. Besides, the Potency in assay [3] was 7420 nM (active); in assay [4], 4680 nM (active).

For the compound `CNC(=O)Nc1ccc(-c2nc(N3CC4CCC(C3)O4)c3cnn(C4CCC5(CC4)OCCO5)c3n2)cc1`, the Potency entry in assay [1] is “inactive”. The Potency in assay [3] was 74.2 nM (active); in assay [4], 118 nM (active).

Regarding `COc1cccc2c1C(=O)c1c(O)c3c(c(O)c1C2=O)C[C@@](O)(C(=O)CO)C[C@H]3O[C@H]1C[C@H](N)[C@H](O)[C@H](C)O1`, the result in assay [2] was inactive.

For `Cn1c(Nc2ccc(C(F)(F)F)cc2)nc2cc(Oc3ccnc(-c4ncc(C(F)(F)F)[nH]4)c3)ccc21`, in assay [1], the Potency entry is “inactive”. Moreover, in assay [2], the result was inactive. For the same compound, the Potency is 7.31 µM (active) and 5.25 µM (active) in assay [3]; 8.2 µM (active) and 4.17 µM (active) in assay [4].

Consider `CCCCCCCCc1ccc(CCC(N)(CO)CO)cc1`, for which, in assay [1], the Potency result was “inactive”. Besides, in assay [2], the outcome was inactive. Besides, the Potency in assay [3] and in assay [4] was 8330 nM (active) throughout.

Turning to `C[C@]12CC[C@@H]3c4ccc(O)cc4CC[C@H]3[C@H]1CC[C@H]2O`, in assay [2], the result was inactive.

On to `CN(C)c1ccc(C(=O)NCCCCCCC(=O)NO)cc1`, for which the Potency entry in assay [1] is “inactive”. Moreover, the result in assay [2] was inactive. The Potency is 525 nM (active) in assay [3] and 934 nM (active) in assay [4].

In the case of `COc1ccc(C=Cc2cc(OC)c(OC)c(OC)c2)cc1NC(=O)[C@H](N)CO`, the Potency result in assay [1] is “inactive”. Besides, the result in assay [2] was inactive. Further, the Potency in assay [3] and in assay [4] was 118 nM (active) each time.

Turning to `CCC(C(=O)O)C1CCC(C)C(C(C)C(O)C(C)C(=O)C(CC)C2OC3(C=CC(O)[C@@]4(CC[C@](C)(C5CC[C@@](O)(CC)C(C)O5)O4)O3)C(C)CC2C)O1` (stereo partly drawn), the Potency entry in assay [1] is “inactive”. Also, the outcome in assay [2] was inactive. The results for the Potency in assay [3] and in assay [4] were 468 nM (active) and 417 nM (active), respectively.
